From PubChem BioAssay AID1159580 (chemical genetic matrix, 2015)
Where “and” joins values, the source holds several entries; their conditions need not be identical. Equal entries are not always repeated. Screen size: about 5,500 compounds; about 2,000 (36%) were called active. Roughly 18% stayed inconclusive and do not appear here. No stated cut-off is given here; in the data, active means normalized growth mostly below about 0.91 (no sharp cut-off); inconclusive means no clear call, values can overlap the other calls; inactive means mostly above about 0.92. The list shows a part of the results.

Experiment: chemical genetic growth profiling, strain panel (AID 1159580);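 further: tested at 20 µM; growth read once vehicle control cultures reached saturation at 30 °C; 1 = growth at the plate median or of vehicle wells; lower values mean less growth of the strain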
Conditions: S. cerevisiae deletion strains, growth OD

Measured: normalized growth

COC(=O)C[C@H]1C(C)(C)C(=O)[C@@H]2CC3=C4CC(=O)O[C@@H](c5ccoc5)[C@]4(C)CCC3[C@@]1(C)C2=O (stereo not given in full)
inactive: locus YAL021C, strain ccr4, active compounds read low 0.972 | locus YAL026C, strain drs2, active compounds read low 0.983 | locus YAL030W, strain snc1, active compounds read low 1 | locus YBL061C, strain skt5, active compounds read low 0.997 | locus YBR009C, strain hhf1, active compounds read low 0.987 | locus YBR021W, strain FUR4, active compounds read low 0.986 | locus YBR023C, strain chs3, active compounds read low 1 | locus YBR171W, strain sec66, active compounds read low 0.992 | locus YBR229C, strain ROT2, active compounds read low 1 | locus YBR231C, strain swc5, active compounds read low 1.01 | locus YBR279W, strain paf1, active compounds read low 0.993 | locus YCL011C, strain gbp2, active compounds read low 1 | locus YCL016C, strain dcc1, active compounds read low 0.996 | locus YCL029C, strain bik1, active compounds read low 0.998 | locus YCL061C, strain MRC1, active compounds read low 0.988 | locus YCL069W, strain vba3, active compounds read low 0.987 | locus YCR088W, strain abp1, active compounds read low 0.988 | locus YDL005C, strain med2, active compounds read low 0.975 | locus YDL035C, strain GPR1, active compounds read low 1.01 | locus YDL040C, strain nat1, active compounds read low 0.995 | locus YDL074C, strain BRE1, active compounds read low 1.02 | locus YDL101C, strain DUN1, active compounds read low 1.01 | locus YDL134C, strain PPH21, active compounds read low 1.01 | locus YDL185W, strain tfp1, active compounds read low 1.02 | locus YDL192W, strain arf1, active compounds read low 1.01 | locus YDR001C, strain nth1, active compounds read low 0.982 | locus YDR069C, strain doa4, active compounds read low 0.982 | locus YDR101C, strain arx1, active compounds read low 0.993 | locus YDR137W, strain rgp1, active compounds read low 0.867 | locus YDR159W, strain sac3, active compounds read low 0.999 | locus YDR162C, strain NBP2, active compounds read low 1 | locus YDR195W, strain ref2 0.972 | locus YDR297W, strain sur2, active compounds read low 0.996 | locus YDR318W, strain mcm21, active compounds read low 1.01 | locus YDR334W, strain swr1, active compounds read low 0.986 | locus YDR335W, strain msn5, active compounds read low 0.985 | locus YDR388W, active compounds read low 1.01 | locus YDR392W, strain spt3, active compounds read low 0.989 | locus YDR502C, strain sam2, active compounds read low 1 | locus YEL003W, strain gim4, active compounds read low 0.996 | locus YEL037C, strain rad23, active compounds read low 0.985 | locus YEL061C, strain CIN8 (second series), active compounds read low 0.985 | locus YEL061C, strain CIN8, active compounds read low 1 | locus YER015W, strain faa2, active compounds read low 1 | locus YER016W, strain bim1, active compounds read low 0.996 | locus YER110C, active compounds read low 1.01 | locus YER111C, strain swi4, active compounds read low 0.985 | locus YER155C, strain BEM2 (second series), active compounds read low 1 | locus YER155C, strain BEM2, active compounds read low 0.997 | locus YER167W, strain BCK2, active compounds read low 1 | locus YFR010W, strain ubp6, active compounds read low 0.978 | locus YGL078C, strain dbp3, active compounds read low 1.02 | locus YGL086W, strain mad1, active compounds read low 0.982 | locus YGL167C, strain pmr1, active compounds read low 0.995 | locus YGL173C, strain kem1, active compounds read low 0.994 | locus YGL227W, strain vid30, active compounds read low 1 | locus YGL240W, strain doc1, active compounds read low 1.02 | locus YGL248W, strain PDE1, active compounds read low 1.01 | locus YGL253W, strain hxk2, active compounds read low 0.995 | locus YGR078C, strain PAC10, active compounds read low 1.01 | locus YGR135W, strain pre9, active compounds read low 1.02 | locus YGR229C, strain SMI1, active compounds read low 1.01 | locus YGR252W, strain gcn5, active compounds read low 1.03 | locus YHR013C, strain ard1, active compounds read low 0.977 | locus YHR027C, strain rpn1, active compounds read low 0.974 | locus YHR030C, strain SLT2, active compounds read low 1.01 and 0.964 | locus YHR079C, strain IRE1 (second series), active compounds read low 1 | locus YHR079C, strain IRE1, active compounds read low 0.976 | locus YHR094C, strain hxt1, active compounds read low 1.01 | locus YHR129C, strain ARP1, active compounds read low 0.999 | locus YHR142W, strain chs7, active compounds read low 0.996 | locus YHR200W, strain rpn10, active compounds read low 1 | locus YIL066C, strain RNR3, active compounds read low 1.01 | locus YIL073C, strain SPO22, active compounds read low 1.06 | locus YIL125W, strain kgd1, active compounds read low 1.01 | locus YIR030C, strain dcg1, active compounds read low 1.01 | locus YJL092W, strain hpr5, active compounds read low 0.993 | locus YJL095W, strain BCK1 (second series), active compounds read low 0.992 | locus YJL095W, strain BCK1, active compounds read low 1.02 and 0.974 | locus YJL115W, strain asf1, active compounds read low 0.978 | locus YJL129C, strain trk1, active compounds read low 0.971 | locus YJL134W, strain LCB3, active compounds read low 1.01 | locus YJL154C, strain vps35, active compounds read low 0.983 | locus YJL164C, strain tpk1, active compounds read low 1 | locus YJL166W, strain qcr8, active compounds read low 1.01 | locus YJL168C, strain set2, active compounds read low 1.01 | locus YJL187C, strain SWE1 (second series), active compounds read low 1.02 | locus YJL187C, strain SWE1, active compounds read low 0.991 | locus YJR066W, strain TOR1, active compounds read low 0.918 | locus YKL009W, strain mrt4, active compounds read low 0.999 | locus YKL068W, active compounds read low 1.01 | locus YKL085W, strain MDH1 (second series), active compounds read low 0.995 | locus YKL085W, strain MDH1, active compounds read low 0.995 | locus YKL160W, strain elf1, active compounds read low 0.996 | locus YKL190W, strain CNB1, active compounds read low 1.01 | locus YKR001C, strain vps1, active compounds read low 1.02 | locus YKR026C, strain gcn3, active compounds read low 0.994 | locus YKR091W, strain srl3, active compounds read low 0.992 | locus YLL001W, strain dnm1, active compounds read low 0.983 | locus YLL026W, active compounds read low 0.991 | locus YLL041C, strain sdh2, active compounds read low 0.991 | locus YLR027C, strain aat2, active compounds read low 0.998 | locus YLR039C, strain RIC1, active compounds read low 0.988 | locus YLR058C, strain SHM2, active compounds read low 1 | locus YLR102C, strain apc9, active compounds read low 1.01 | locus YLR113W, strain HOG1, active compounds read low 1.01 | locus YLR221C, strain rsa3, active compounds read low 0.998 | locus YLR258W, strain gsy2, active compounds read low 0.988 | locus YLR262C, strain YPT6 (second series), active compounds read low 0.912 | locus YLR268W, strain sec22, active compounds read low 1 | locus YLR320W, strain mms22, active compounds read low 1.01 | locus YLR330W, strain CHS5, active compounds read low 1 | locus YLR342W, strain FKS1, active compounds read low 0.998 | locus YLR357W, strain rsc2, active compounds read low 1.01 | locus YLR370C, strain arc18, active compounds read low 0.988 | locus YLR371W, strain rom2, active compounds read low 1.01 | locus YLR384C, strain iki3, active compounds read low 0.993 | locus YLR418C, strain cdc73, active compounds read low 1.03 | locus YML016C, strain PPZ1, active compounds read low 0.998 | locus YML032C, strain rad52, active compounds read low 0.997 | locus YML120C, strain ndi1, active compounds read low 0.995 | locus YML124C, strain tub3, active compounds read low 1.01 | locus YMR058W, strain fet3, active compounds read low 0.981 | locus YMR078C, strain ctf18, active compounds read low 1.02 | locus YMR125W, strain sto1, active compounds read low 0.982 | locus YMR129W, active compounds read low 0.998 | locus YMR205C, strain PFK2, active compounds read low 0.988 | locus YMR223W, strain ubp8, active compounds read low 0.999 | locus YMR231W, strain pep5, active compounds read low 0.98 | locus YMR307W, strain GAS1, active compounds read low 0.96 | locus YNL067W, strain RPL9B, active compounds read low 1.02 | locus YNL071W, strain lat1, active compounds read low 0.989 | locus YNL183C, strain NPR1, active compounds read low 0.963 | locus YNL209W, strain ssb2, active compounds read low 0.996 | locus YNL233W, strain BNI4, active compounds read low 1.03 | locus YNL248C, strain rpa49, active compounds read low 0.982 | locus YNL250W, strain rad50, active compounds read low 0.998 | locus YNL271C, strain bni1, active compounds read low 1.01 | locus YNL298W, strain CLA4, active compounds read low 1.03 | locus YNL307C, strain MCK1, active compounds read low 1.01 | locus YNL322C, strain KRE1 (second series), active compounds read low 0.996 | locus YNR049C, strain mso1, active compounds read low 0.987 | locus YNR052C, strain pop2, active compounds read low 1.01 | locus YOL012C, strain htz1 0.887 | locus YOL147C, strain pex11, active compounds read low 1.01 | locus YOR001W, strain rrp6, active compounds read low 0.985 | locus YOR061W, strain CKA2, active compounds read low 1 | locus YOR069W, strain VPS5, active compounds read low 1 | locus YOR070C, strain gyp1, active compounds read low 0.991 | locus YOR080W, strain dia2, active compounds read low 0.995 | locus YOR083W, strain WHI5, active compounds read low 0.996 | locus YOR106W, strain vam3, active compounds read low 0.991 | locus YOR136W, strain idh2, active compounds read low 1.01 | locus YOR144C, strain elg1, active compounds read low 1 | locus YOR184W, strain ser1, active compounds read low 1 | locus YOR231W, strain MKK1, active compounds read low 0.979 | locus YOR265W, strain rbl2, active compounds read low 0.987 | locus YOR270C, strain vph1, active compounds read low 0.941 | locus YOR290C, strain snf2, active compounds read low 1 | locus YOR316C, strain cot1, active compounds read low 1.01 | locus YPL051W, strain arl3, active compounds read low 0.992 | locus YPL078C, strain atp4, active compounds read low 0.987 | locus YPL106C, strain sse1, active compounds read low 1.04 | locus YPL240C, strain hsp82, active compounds read low 0.998 | locus YPL256C, strain CLN2, active compounds read low 0.97 | locus YPR119W, strain clb2, active compounds read low 1.01 | locus YPR141C, strain kar3, active compounds read low 1.01 | locus YPR163C, strain tif3, active compounds read low 1.01 | locus YPR167C, strain met16, active compounds read low 1.01 | strain wtn01, active compounds read low 0.981
